Results on eight compounds are retold here after PubChem BioAssay (NCATS).

The nature of test [1]: Quantitative High-Throughput drug screen in 47 multiple myeloma cell lines against the NCATS MIPE library collection: Karpas620_DSMZ cell viability assay (AID 1918959). Further: nearly all actives have a fitted effect of over 30% in size. The method, boiled down: (§1)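 Viability readout: CellTiter-Glo luminescence following 5 min room-temperature incubation with reagent. Prior exposure: 48 h, 37C, humidified 5% CO2, 500 cells per well.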
Test [2] in a line: Quantitative High-Throughput drug screen in 47 multiple myeloma cell lines against the NCATS MIPE library collection: KMM1_JCRB cell viability assay (AID 1918960). Further: nearly all actives have a fitted effect of over 30% in size. The gist of the method:
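ATP readout (CellTiter-Glo), 48 h drug incubation, 37 °C/5% CO2, 500 cells per well; normalisation to DMSO (100%) and media-only (0%) controls.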

Test [3] can be described thus: Quantitative High-Throughput drug screen in 47 multiple myeloma cell lines against the NCATS MIPE library collection: Karpas417_ECACC cell viability assay (AID 1918961). To be noted: Karpas417 myeloma viability, CellTiter-Glo ATP luminescence, 48 h; viability (% of DMSO): at 45.8 µM (top of the series). The gist of the method: (§2)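 Approved and investigational drugs from MIPE 4.0 were added by pin tool to 500 cells per well. After 48 hours at 37C, ATP-based CellTiter-Glo luminescence indicated remaining viability.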
(In general: In ATP-based viability assays light output follows the ATP content of the culture.)

The nature of test [4]: Quantitative High-Throughput drug screen in 47 multiple myeloma cell lines against the NCATS MIPE library collection: KHM11_PLB cell viability assay (AID 1918962). Further: nearly all actives have a fitted effect of over 35% in size. The method, boiled down:
as §1

Test [5] is described as follows: Quantitative High-Throughput drug screen in 47 multiple myeloma cell lines against the NCATS MIPE library collection: H1112_PLB cell viability assay (AID 1918967; further: nearly all actives have a fitted effect of over 30% in size). The gist of the method:
(§3)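 Myeloma cell lines, 500 cells per well, exposed to MIPE 4.0 library compounds for 48 h at 37C, 5% CO2. Viability from ATP by CellTiter-Glo luminescence; normalised to DMSO (100%) and media-only (0%) wells.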

Test [6] can be described thus: Quantitative High-Throughput drug screen in 47 multiple myeloma cell lines against the NCATS MIPE library collection: Karpas25_ECACC cell viability assay (AID 1918968; further: nearly all actives have a fitted effect of over 35% in size). The method, boiled down: as §3
A short description of test [7]: Quantitative High-Throughput drug screen in 47 multiple myeloma cell lines against the NCATS MIPE library collection: KMS27_JCRB cell viability assay (AID 1918970). Further: nearly all actives have a fitted effect of over 30% in size. The method, boiled down:
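Viability inhibition screen, 48 h compound exposure, luminescent ATP read-out.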

A short description of test [8]: Quantitative High-Throughput drug screen in 47 multiple myeloma cell lines against the NCATS MIPE library collection: KMS12PE_JCRB cell viability assay (AID 1918972). Further: nearly all actives have a fitted effect of over 30% in size. The method, boiled down:
as §2

Test [9] is described as follows: Quantitative High-Throughput drug screen in 47 multiple myeloma cell lines against the NCATS MIPE library collection: MMM1_PLB cell viability assay (AID 1918976). Further: nearly all actives have a fitted effect of over 35% in size. The note with it: MMM1 myeloma cells viability, CellTiter-Glo, 48 h. The gist of the method:
(§4)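 MIPE 4.0 approved/investigational drugs; 500 cells/well; 48 h 37 °C humidified 5% CO2; CTG luminescence readout; DMSO = 100%, media = 0% viability.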

Test [10] in a line: Quantitative High-Throughput drug screen in 47 multiple myeloma cell lines against the NCATS MIPE library collection: MOLP8_DSMZ cell viability assay (AID 1918977). Further: nearly all actives have a fitted effect of over 45% in size. The gist of the method:
as §4

The nature of test [11]: Quantitative High-Throughput drug screen in 47 multiple myeloma cell lines against the NCATS MIPE library collection: JIM3_ECACC cell viability assay (AID 1918963; further: nearly all actives have a fitted effect of over 35% in size). The gist of the method:
as §1

Test [12] in a line: Quantitative High-Throughput drug screen in 47 multiple myeloma cell lines against the NCATS MIPE library collection: OCIMY1_PLB cell viability assay (AID 1918979). Further: nearly all actives have a fitted effect of over 35% in size. The gist of the method: as §4
Test [13] is described as follows: Quantitative High-Throughput drug screen in 47 multiple myeloma cell lines against the NCATS MIPE library collection: MM1R_ATCC cell viability assay (AID 1918981). Further: nearly all actives have a fitted effect of over 35% in size. The gist of the method: as §4
The nature of test [14]: Quantitative High-Throughput drug screen in 47 multiple myeloma cell lines against the NCATS MIPE library collection: LP1_DSMZ cell viability assay (AID 1918982). Further: nearly all actives have a fitted effect of over 35% in size. The method, boiled down:
as §4

Test [15] in a line: Quantitative High-Throughput drug screen in 47 multiple myeloma cell lines against the NCATS MIPE library collection: INA6_PLB cell viability assay (AID 1918965; further: nearly all actives have a fitted effect of over 55% in size). The gist of the method:
as §2

Test [16] in a line: Quantitative High-Throughput drug screen in 47 multiple myeloma cell lines against the NCATS MIPE library collection: JJN3_DSMZ cell viability assay (AID 1918966; further: nearly all actives have a fitted effect of over 50% in size). The gist of the method:
as §3

Test [17] is described as follows: Quantitative High-Throughput drug screen in 47 multiple myeloma cell lines against the NCATS MIPE library collection: KMS20_JCRB cell viability assay (AID 1918973). Further: nearly all actives have a fitted effect of over 45% in size. The gist of the method: as §3
The nature of test [18]: Quantitative High-Throughput drug screen in 47 multiple myeloma cell lines against the NCATS MIPE library collection: KMS26_JCRB cell viability assay (AID 1918975). Further: nearly all actives have a fitted effect of over 45% in size. The gist of the method:
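Luminescent ATP measurement with CellTiter-Glo gives viability, scaled between DMSO-only wells (100%) and media-only wells (0%). Cells, 500 per well, faced library compounds for 48 hours at 37C.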

The nature of test [19]: Quantitative High-Throughput drug screen in 47 multiple myeloma cell lines against the NCATS MIPE library collection: MM1S_ATCC cell viability assay (AID 1918980). Further: nearly all actives have a fitted effect of over 45% in size. The method, boiled down: as §4
The nature of test [20]: Quantitative High-Throughput drug screen in 47 multiple myeloma cell lines against the NCATS MIPE library collection: KMS21BM_JCRB cell viability assay (AID 1918974). The gist of the method:
as §3

Records with an inconclusive call do not appear. The source made the active and inactive calls. The call rests on the fitted dose curve; in most records, active means well fitted curve in the direction sought with a large enough effect; inconclusive means small, poorly fitted or top-dose-only effect, or another doubt; inactive means no such curve, though single readings can be large; an effect the other way counts as inactive or inconclusive.
Potency means the concentration at half of the fitted maximal effect.

Turning to `CN(C)[C@@H]1C(=O)C(C(N)=O)=C(O)[C@@]2(O)C(=O)C3=C(O)c4c(O)cccc4[C@@](C)(O)[C@H]3C[C@@H]12`, the Potency entry in test [1], in [2], in test [3], in test [4], in [5] and in test [6] was “inactive” throughout. The Potency entry in test [7], in [8] and in test [10] was “inactive” throughout. Moreover, the Potency in [9] was 8330 nM (active).
Take `COc1ccc(C(=O)c2c(C)n(CCN3CCOCC3)c3ccccc23)cc1`: the Potency entry in test [2], in test [4], in test [11], in test [5], in test [7] and in [10] was “inactive” throughout. For the same compound, the Potency entry in test [12], in test [13] and in test [14] was “inactive” throughout.
For the compound `C[C@@H]1[C@@H](CC(C[C@H]2O[C@@H]3O[C@]4(C)CC[C@@H]5[C@H](C)CC[C@@H]([C@H]2C)[C@@]35OO4)C[S+](=O)([O-])c2ccc(COC(=O)N(C)C)cc2)O[C@@H]2O[C@]3(C)CC[C@H]4[C@H](C)CC[C@@H]1[C@@]24OO3` (stereo not given in full), the Potency in test [1] was 41.8 nM (active); in [2] it was 105 nM (active); in test [3], 132 nM (active); in test [11], 264 nM (active); in test [15], 235 nM (active); in test [16] it was 148 nM (active). The Potency in test [5] was 209 nM (active); in test [6], 118 nM (active); in test [7], 187 nM (active); in [8], 83.3 nM (active); in test [17], 264 nM (active); in test [18], 296 nM (active). The Potency in [9] is 148 nM (active); in [10], 187 nM (active); in test [12], 187 nM (active); in test [19], 526 nM (active); in [13], 332 nM (active).
Regarding `O=c1[nH]c2ccccc2n1CCCN1CCC(n2c(=O)[nH]c3cc(Cl)ccc32)CC1`, the Potency in test [1] is 20900 nM (active); in test [15], 18700 nM (active); in test [6], 37.2 nM (active); in [8], 18700 nM (active); in test [20] it was 118 nM (active); in test [19], 41.8 nM (active). Moreover, the Potency entry in test [4], in [11], in test [16], in test [10], in test [12] and in test [13] was “inactive” throughout.
In the case of `COC1(CS(=O)c2ccccc2)CCN(CCc2c[nH]c3ccc(F)cc23)CC1` (stereo not given), the Potency result in test [3], in [4], in test [11], in [16], in [5] and in test [20] was “inactive” each time. The Potency result in [18], in test [10], in test [12], in test [13] and in test [14] was “inactive” throughout. The figures for the Potency in [6] and in test [9] were 9350 nM (active) and 3720 nM (active), respectively.
Turning to `COC[C@H]1OC(=O)c2coc3c2[C@@]1(C)C1=C(C3=O)C2CCC(=O)[C@@]2(C)C[C@H]1OC(C)=O` (stereo not given in full), the Potency in [1] is 4690 nM (active); in [2], 7430 nM (active); in [4], 3320 nM (active); in test [11], 4690 nM (active); in [15], 2350 nM (active); in test [16] it was 10500 nM (active). Also, the Potency in test [5] was 2640 nM (active); in [6], 526 nM (active); in [7], 14800 nM (active); in test [8], 16600 nM (active); in [18], 1180 nM (active); in test [9], 2640 nM (active). The Potency in test [10] was 1320 nM (active); in [19], 14800 nM (active); in test [13], 1180 nM (active).
In the case of `CC(O)(CS(=O)(=O)c1ccc(F)cc1)C(=O)Nc1ccc(C#N)c(C(F)(F)F)c1` (stereo not given), the Potency in [1] is 2090 nM (active); in test [2], 2640 nM (active); in test [3] it was 372 nM (active); in [4], 1870 nM (active); in test [11], 2960 nM (active); in test [15], 590 nM (active). In addition, the Potency was 4690 nM (active) in test [16]; 235 nM (active) in test [5]; 264 nM (active) in test [6]; 2350 nM (active) in test [7]; 1660 nM (active) in test [8]; 935 nM (active) in test [17]. For the same compound, the Potency was 1180 nM (active) in test [18], 132 nM (active) in test [19] and 1050 nM (active) in [13].
As for `Cc1cc(SCc2sc(-c3ccc(C(F)(F)F)c(F)c3)nc2C)ccc1OCC(=O)O`, the Potency in [11] is 20900 nM (active); in test [5], 20900 nM (active); in [6] it was 16600 nM (active); in test [8], 18700 nM (active); in test [18] it was 4690 nM (active); in [19], 9350 nM (active). Further, in test [14], the Potency was 16600 nM (active). Also, the Potency entry in [16] and in [12] was “inactive” each time.
